# Assay outcomes as filed in PubChem.
# The list is not random: actives were taken first. Their share in the collection is about 2.7%.
# IDE inh: inhibits human insulin-degrading enzyme in HEK cells; inhibition, % at 5.59 µM; AID 434962; 320,000 tested, 0.41% active; FAbetaB cleavage, fluorescence polarization;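 active = percent inhibition above the average of all tested compounds plus 3 SD, set per screening campaign, cut at about 16% in these data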;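 also: IDE supplied by intact live HEK cells; FP after avidin binding of uncleaved biotin substrate so inhibition keeps polarization high; 0% = DMSO wells and 100% = 60 µM reference IDE inhibitor Ii1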
# Target sequence (P14735 whole entry, looked up): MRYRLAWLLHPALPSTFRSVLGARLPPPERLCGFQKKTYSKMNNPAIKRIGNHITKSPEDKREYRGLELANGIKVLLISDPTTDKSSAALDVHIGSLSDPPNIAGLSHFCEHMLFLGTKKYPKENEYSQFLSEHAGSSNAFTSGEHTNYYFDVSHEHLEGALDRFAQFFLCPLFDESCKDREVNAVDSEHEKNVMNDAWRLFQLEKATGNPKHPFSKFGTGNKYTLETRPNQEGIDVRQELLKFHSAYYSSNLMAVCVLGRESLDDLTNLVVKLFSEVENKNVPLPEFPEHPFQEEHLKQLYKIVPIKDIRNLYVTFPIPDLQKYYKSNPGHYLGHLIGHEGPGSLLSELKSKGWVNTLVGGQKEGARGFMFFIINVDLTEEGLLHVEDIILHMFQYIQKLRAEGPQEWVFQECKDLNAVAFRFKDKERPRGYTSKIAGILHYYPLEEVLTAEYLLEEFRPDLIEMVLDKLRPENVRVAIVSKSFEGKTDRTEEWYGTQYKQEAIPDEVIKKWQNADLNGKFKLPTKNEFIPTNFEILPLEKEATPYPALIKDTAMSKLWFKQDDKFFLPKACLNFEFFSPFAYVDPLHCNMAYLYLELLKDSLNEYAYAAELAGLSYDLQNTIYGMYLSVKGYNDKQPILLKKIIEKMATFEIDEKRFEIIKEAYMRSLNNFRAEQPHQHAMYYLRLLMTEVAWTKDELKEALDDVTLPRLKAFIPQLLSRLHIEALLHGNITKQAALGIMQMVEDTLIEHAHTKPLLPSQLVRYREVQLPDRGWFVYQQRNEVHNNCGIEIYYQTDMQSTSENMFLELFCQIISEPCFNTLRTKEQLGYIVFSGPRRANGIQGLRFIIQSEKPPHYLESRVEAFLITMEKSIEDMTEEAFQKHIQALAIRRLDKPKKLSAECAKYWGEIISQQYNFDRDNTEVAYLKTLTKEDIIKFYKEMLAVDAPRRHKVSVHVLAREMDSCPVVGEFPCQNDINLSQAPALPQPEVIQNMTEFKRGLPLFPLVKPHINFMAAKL
# IDE act: boosts human insulin-degrading enzyme activity in HEK cells; FAbeta-B cleavage, fluorescence polarization; 0% vehicle, 100% cell-free pure enzyme wells; 340,000 tested, 0.073% active; activation, % at 5.96 µM; P14735; AID 493087;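 active = activation above the mean of all tested compounds plus 3 SD, set per screening campaign, cut at about 17% in these data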
# TMEM16A inh: inhibitors of mouse TMEM16A calcium-activated chloride channel | Q8BHY3 | HEK293 TMEM16A/YFP iodide influx fluorescence, ionomycin | normalized B-score (activity score, 25-100; higher = stronger inhibition) at 10 µM | 310,000 tested, 1.2% active | AID 588511;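 active = ratio plate-corrected score three or more library SD toward inhibition, starting fluorescence score within five deviations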;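 also: score derived from kinetic fluorescence span divided by baseline fluorescence per well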
# CHT allo act: allosterically activates the human high affinity choline transporter; CHT-expressing cells, membrane potential dye, choline EC20; active compounds read high; LV-AA mutant CHT in HEK293 cells; B-score at 10 µM; 310,000 tested, 0.49% active; AID 488977;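 active = initial fluorescence not abnormally high and integrated response B-score, plate-corrected, over 3 SD above library mean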
# CHT block: human CHT choline transport inhibition | Q9GZV3 | CHT-expressing cells, membrane potential dye, choline response; active compounds read low | B-score at 10 µM | 310,000 tested, 0.86% active;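 active = B-score over 3 SD under the library average, and starting fluorescence ratio not unusually high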;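 also: choline stimulus applied at its EC90 after an EC20 pre-addition; B-score computed on integrated fluorescence ratio after choline addition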
# ANO1 activ: mouse TMEM16A channel activation, primary screen | Q8BHY3 | HEK293 TMEM16A/YFP-H148Q/I152L, iodide quench fluorescence; active compounds read low | B-score at 10 µM | 340,000 tested, 0.3% active;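 active = fluorescence-ratio B-score plate-corrected deviation score at least 3 library SD below zero, with starting fluorescence score within 5 deviations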;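 also: channel opened by trigger with iodide after compound preincubation; score built on the fluorescence ratio of max minus min over baseline; more negative score means more quench and so TMEM16A activation or potentiation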
# CHT inh conf: confirmation of human choline transporter CHT inhibitors; shares compounds with CHT block; CHT-expressing cells, choline membrane potential dye; LV-to-AA substituted CHT, HEK293 cells; CHT activity remaining % of control (active compounds read low), % at 10 µM; 2,400 tested, 70% active; AID 493221;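 active = choline transporter activity left, mean of duplicates at 10 µM, below buffer-only control mean minus 3 SD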;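 also: depolarization triggered by choline at its EC90 following an EC20 pre-addition; 0% = hemicholinium-3 full block and 100% = buffer-only control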
# HEK293 MPD ctr: CHT inhibitor counter-screen hit in parental HEK293 cells; shares compounds with CHT block; 2,400 tested, 4% active; membrane potential ratio readout (active if shifted either direction beyond buffer ±3SD; no single direction) at 10 µM; membrane potential dye, choline response; active = decrease or increase beyond buffer ±3SD; AID 493222;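 also: parental cells lack the transporter so any hit is non-specific; ratio is peak minus trough fluorescence over baseline after EC90 choline challenge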
# Active calls of the source: *; i = inactive; / = not tested or not shown.
SMILES,IDE inh,IDE act,TMEM16A inh,CHT allo act,CHT block,ANO1 activ,CHT inh conf,HEK293 MPD ctr
CCOC(=O)C1(CCOc2ccccc2)CCN(Cc2cccc(OC)c2)CC1,-3,1,i,i,i,i,/,/
COc1ccc(NS(=O)(=O)c2ccc(N3CCCCC3)c(N)c2)cc1,-2,-1,/,/,/,i,/,/
Nn1c(Cc2ccccc2F)nnc1SCC(=O)Nc1cccc(S(=O)(=O)NC2=NCCCCC2)c1,1,5,i,i,-6.1*,i,i,i
CCSc1ccc([C@@H]2[C@H]3C(=O)N(C)C(=O)[C@H]3[C@]3(C(=O)OC)CCCCN23)cc1OC,6,3,i,i,i,i,/,/
COc1cc(/C=C2/SC(=S)N(CC(=O)O)C2=O)ccc1OC(=O)c1cccs1,12,-9,i,i,i,i,/,/
CC1CCN(CCNC(=O)CCS(=O)(=O)c2ccc(Br)cc2)CC1,2,-9,i,i,-5.3*,i,i,i
Cc1csc(NC(=O)CCN2C(=O)c3ccccc3S2(=O)=O)n1,7,2,i,i,-5.9*,i,69%*,i
COC(=O)c1ccc(CSc2nnc(-c3ccccc3)n2C)o1,2,1,i,i,i,i,/,/
O=c1c(-c2ccccc2)c[nH]n1-c1cccc([N+](=O)[O-])c1,2,1,i,i,-6.2*,i,45%*,i
CN(Cc1ccccc1Cl)C(=O)CNC(=O)C12CC3CC(CC(C3)C1)C2,0,4,/,/,/,i,/,/
O=C(NNc1ccc([N+](=O)[O-])cc1[N+](=O)[O-])c1ccco1,0,1,i,i,-7.5*,i,67%*,i
O=C(C1CCCN(c2ncnc3c2nc2n3CCCCC2)C1)N1CCN(c2ccc(Cl)cc2)CC1 (configuration not stated),10,-12,i,i,-7.8*,i,40%*,i
COc1cccc(/C=N/Nc2cc(Cl)nc(C)n2)c1O,8,7,i,i,-6.4*,i,i,i
Cc1cc(C)c2c(N)c(C(=O)NN)sc2n1,0,-3,i,i,i,i,/,/
CCOc1ccccc1C(=O)NC(C)c1ccc2c(c1)OCO2 (configuration not stated),-1,-3,i,i,-6.4*,i,46%*,i
N=C1CCCN1CC(=O)c1ccc(Br)cc1,-1,1,i,i,-19*,i,1.5%*,i
Cc1ccccc1C(=O)NCC(=O)OC(C)C(=O)NC(C)CCc1ccccc1 (configuration not stated),-1,6,/,/,/,i,/,/
CCn1c(SCC(=O)c2ccccc2)nnc1-c1cccs1,-9,8,i,i,-6.6*,i,68%*,i
CCOc1cc(/C=N\NC(=O)c2ccc(C)nc2)ccc1OC(=O)c1ccc(F)cc1,4,-1,i,i,i,i,/,/
CCOc1ccc(NC(=O)Cn2nc(-c3ccccc3Cl)n(CC)c2=S)cc1,5,-4,i,i,i,i,i,i
Cc1onc(-c2ccccc2)c1C(=O)NC(=S)NNC(=O)c1ccco1,-3,/,i,i,-7.2*,i,59%*,i
CCc1ccc(OCC(=O)Nc2ccncc2)c(Br)c1,-1,-2,i,i,i,i,/,/
COc1ccc(Nc2nc(C)c(-c3ccccc3)s2)cc1,-10,-1,i,i,-8.5*,i,i,i
COc1cccc(/C=C2\SC(=S)N(NS(=O)(=O)c3ccccc3)C2=O)c1OC,6,5,i,i,-5.7*,i,44%*,i
Cc1noc(NS(=O)(=O)c2ccc(NC(=O)c3oc4ccc(Cl)cc4c3C)cc2)c1C,3,4,i,i,-5.6*,i,59%*,i
SMILES,IDE inh,IDE act,TMEM16A inh,CHT allo act,CHT block,ANO1 activ,CHT inh conf,HEK293 MPD ctr
CCCCCCCCC[n+]1cccc2c3ccccc3ccc21,7,5,100*,i,-6.8*,i,59%*,i
CCOc1ccc(C(=O)N/N=C/c2ccc(-c3ccc(S(=O)(=O)Nc4ncccn4)cc3)o2)cc1,4,-2,i,i,i,i,/,/
CCCc1nc2oc3c(NCC4CCCO4)ncnc3c2c2c1COC(C)(C)C2 (configuration not stated),-6,-2,i,i,-8.1*,i,16%*,i
CCCCSc1nc2[nH]ncc2c(=O)[nH]1,0,2,i,i,i,i,/,/
Cc1ccc2c(c1)N(S(=O)(=O)c1ccc(CN3C(=O)c4cccnc4C3=O)s1)CCO2,0,3,i,i,-5.2*,i,69%*,i
CCCn1c2ccccc2c2cnn(CC(=O)NCCCN3CCN(c4ccccc4)CC3)c(=O)c21,0,-4,i,i,-9.9*,i,23%*,i
Cc1ccc(N2CC(C(=O)Nc3ccc(S(=O)(=O)NCC4CCCO4)cc3)CC2=O)cc1C (configuration not stated),-6,0,i,i,i,i,/,/
CCN(CC)CC(O)c1ccc2ccc3ccc(O)cc3c2c1 (configuration not stated),/,1,/,/,/,i,/,/
O=C(Cc1cccc(NC(=O)C2CCCN(C(=O)C3CCC3)C2)c1)Nc1cccc(C(=O)N2CCOCC2)c1 (configuration not stated),/,-1,/,/,/,/,/,/
O=C(COC(=O)c1ccccc1-n1cnnn1)c1ccc(F)cc1,5,5,i,i,i,i,/,/
Cc1ccc(N(C)C(=O)CC(C)S(=O)(=O)c2ccc3c(c2)NC(=O)CO3)cc1 (configuration not stated),1,6,i,i,-5.7*,i,i,i
O=C(OCC(=O)N1CCc2ccccc21)c1n[nH]c(=O)c2ccccc12,6,0,/,/,/,i,/,/
C=CCNc1nc(C(=O)OCC(=O)NCc2cccc(Cl)c2)cs1,1,3,/,/,/,i,/,/
O=[N+]([O-])c1cccc(S(=O)(=O)N2CN(c3ccc(Br)cc3)c3nc4ccccc4nc32)c1,-3,1,/,/,/,i,/,/
